{"source": "PubChem BioAssay AID626", "about": "(Vanderbilt High Throughput Screening Facility, 2007)", "note": "Hit rate of the full screen: of about 64,000 compounds, about 1,900 (3%) were called active. The list comes from a sample in which actives are over-represented; it also holds similar structures and randomly drawn compounds. Unmarked numbers belong to inactive results.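 Rule for the calls: active = fluorescence rise, raw or as B-score row- and column-corrected plate score, outside the 99.7% band of its plate's samples, either direction; inactive = the rest.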", "data": [{"system": "Muscarinic acetylcholine receptor M1", "test": "direct activation of M1 receptor calcium signal – CHO-M1 cells, Fluo-4 calcium, agonist mode, primary screen (AID 626)", "conditions": "Fluo-4 calcium fluorescence, at 10 µM, stronger effect = higher value", "values": [{"smiles": "Cc1cc(NC(=O)COc2ccc(Cl)cc2Cl)n(CCC#N)n1", "B-score": "-2.93 (active)"}, {"smiles": "CN(C)c1ccc(NC(=O)c2ccncc2)c2ccccc12", "B-score": 0.268}, {"smiles": "O=C(c1ccco1)N1CCN(CC(=O)N(C2CCCCC2)C2CCS(=O)(=O)C2)CC1", "note": "(stereo not given)", "B-score": 1.21}, {"smiles": "O=C(c1ccco1)N1CCN(C(=O)C2CC(c3ccc(Cl)c(Cl)c3)=NO2)CC1", "note": "(stereo not given)", "B-score": -0.464}, {"smiles": "Cc1oc(CC(C)C)c(CN2CCCC2)c1C(=O)O", "B-score": 0.845}, {"smiles": "Cc1nc2ccc(S(=O)(=O)NC(C(=O)N3CCCCCC3)C(C)C)cc2s1", "note": "(stereo not given)", "B-score": 0.688}, {"smiles": "Cc1nc2ccccc2c2oc(C(=O)NCCCN3CCC(C)CC3)cc12", "B-score": 0.3}, {"smiles": "COc1ccc(C(=O)OCC(=O)c2ccc(C)c(S(=O)(=O)N3CCOCC3)c2)cc1OC", "B-score": "11.4 (active)"}, {"smiles": "Cn1c(=O)c2c(ncn2CC(=O)N2CCN(c3ccccc3)CC2)n(C)c1=O", "B-score": 0.437}, {"smiles": "Cc1cc(C(F)(F)F)c(C#N)c(SCC(=O)NC2CC2)n1", "B-score": 0.0289}, {"smiles": "COc1cc(OC)cc(C(=O)NCCSCc2ccco2)c1", "B-score": -0.317}, {"smiles": "CCCN(CCC)CCNC(=O)c1cc2c(C)nc3ccccc3c2o1", "B-score": -0.845}, {"smiles": "Cc1ccccc1Nc1nnc(C)c(=O)[nH]1", "B-score": -0.209}, {"smiles": "COc1ccccc1OCCOc1ccc(/C=N/n2cnnc2)cc1", "B-score": -1.48}, {"smiles": "Oc1c(C(c2ccco2)N2CCC3(CC2)OCCO3)sc2ncnn12", "note": "(stereo not given)", "B-score": -0.563}, {"smiles": "O=S(=O)(NCC1CCCO1)c1ccc2ccccc2c1", "note": "(stereo not given)", "B-score": 0.554}, {"smiles": "COc1cccc(-c2nn(C)c3sc(C(=O)N4CCN(c5ccccc5)CC4)cc23)c1", "B-score": -0.654}, {"smiles": "NC(=S)c1ccc(C(N)=S)o1", "B-score": 2.43}, {"smiles": "Cc1cc(Nc2cccc(F)c2)n2ncnc2n1", "B-score": 1.22}, {"smiles": "O=C(COC(=O)CCc1c[nH]c(=O)[nH]1)Nc1ccccc1Cl", "B-score": "2.4 (active)"}, {"smiles": "COc1ccc(-c2ccc(-c3noc(-c4ccncc4)n3)c(OC)n2)cc1", "B-score": -0.565}, {"smiles": "CN1C(=O)c2ccc(NC(=O)C3CCCCC3)cc2C1=O", "B-score": -1.25}, {"smiles": "COc1ccc(S(=O)(=O)N2CCN(C(=O)c3cccs3)CC2)cc1OC", "B-score": -1.5}, {"smiles": "COC(=O)c1ccc(N(CC(=O)NC2CCCC2)C(=O)CNC(=O)c2ccco2)cc1", "B-score": -0.016}, {"smiles": "CCS(=O)(=O)N1CCCC(C(=O)NCCCN(C)Cc2ccccc2)C1", "note": "(stereo not given)", "B-score": 0.0256}, {"smiles": "CCOc1ccc(C2C(C(=O)O)c3ccccc3C(=O)N2CCN2CCOCC2)cc1", "note": "(stereo not given)", "B-score": 0.0396}, {"smiles": "O=C(Nc1ccncc1)c1cc2ccccc2o1", "B-score": -0.306}, {"smiles": "COc1ccc2[nH]c(=O)c(CN(CC3CCCO3)C(=O)Nc3ccccc3)cc2c1", "note": "(stereo not given)", "B-score": "2.9 (active)"}, {"smiles": "Cc1ccc(C(c2sc3nc(C)nn3c2O)N2CCN(c3ccccc3)CC2)cc1", "note": "(stereo not given)", "B-score": -0.274}, {"smiles": "Cc1ccc(NC2=NC(c3ccccc3)n3c(nc(C)cc3=O)N2)cc1", "note": "(stereo not given)", "B-score": -0.0683}, {"smiles": "CCN1CCCC1CNc1ncnc2c1[nH]c1ccc(F)cc12", "note": "(stereo not given)", "B-score": 0.0374}, {"smiles": "O=C(Nc1ccc2c(c1)OCCO2)c1ccncc1", "B-score": -0.637}, {"smiles": "Cc1ccccc1CN1CCN(C(=O)c2cccc(F)c2)CC1", "B-score": -0.152}, {"smiles": "Cc1nc2sc(C(c3ccco3)N3CCC4(CC3)OCCO4)c(O)n2n1", "note": "(stereo not given)", "B-score": -0.0511}, {"smiles": "CCc1ccc(Nc2ncc3c(n2)CC(c2ccco2)CC3=O)cc1", "note": "(stereo not given)", "B-score": 0.24}, {"smiles": "CCOCCCNC(=O)Cc1cc(=O)[nH]c(=O)[nH]1", "B-score": -0.622}, {"smiles": "CC(C)(C)Nc1c(N)c(=O)oc2ccccc12", "B-score": 0.371}, {"smiles": "OCc1nc(CO)n(Cc2ccccc2)n1", "B-score": -0.345}, {"smiles": "CC(C)(C)c1cc(CN2CCN(CCC#N)CC2)cc(C(C)(C)C)c1O", "B-score": "25.1 (active)"}, {"smiles": "COc1cccc(N2CC(C(=O)Nc3c(C)cccc3C)CC2=O)c1", "note": "(stereo not given)", "B-score": -0.0783}, {"smiles": "COc1cc(-c2nc(-c3ccncc3)no2)cc(OC)c1OC", "B-score": -0.116}, {"smiles": "CCOC(=O)c1ccc(NC(=O)CSc2nnc(COc3ccccc3OC)n2C)cc1", "B-score": 0.692}, {"smiles": "Cc1nc2cc(S(=O)(=O)C(F)(F)F)ccc2s1", "B-score": 0.0196}, {"smiles": "COc1ccc(CCn2c(-c3ccco3)nc3nc4ccccc4nc32)cc1OC", "B-score": "5.87 (active)"}, {"smiles": "CCOC(=O)c1c(NC(=O)CSc2nnc(CN3CCOCC3)n2C)sc2c1CCCC2", "B-score": 0.743}, {"smiles": "COc1cc(C(=O)Nc2oc(-c3ccccc3)c(-c3ccccc3)c2C#N)cc(OC)c1OC", "B-score": "3.33 (active)"}, {"smiles": "Cc1cccc(CC(=O)Nc2c3c(nn2-c2cccc(Cl)c2)CS(=O)C3)c1", "note": "(stereo not given)", "B-score": -1.33}, {"smiles": "Cc1ccc(S(=O)(=O)Nc2ccc3ncccc3c2)cc1", "B-score": "3.16 (active)"}, {"smiles": "CCn1c(CNc2ccc(OC)cc2)nnc1SCC(=O)c1ccc(OC)cc1", "B-score": 0.245}, {"smiles": "Cc1nn(C(=O)c2ccoc2C)c(N)c1-c1ccccc1", "B-score": 0.366}, {"smiles": "Cc1nc(CNS(=O)(=O)c2cccnc2)cs1", "B-score": 0.163}, {"smiles": "Cc1ccccc1NC(=O)CNc1ccccc1N1CCCCC1", "B-score": 1.11}, {"smiles": "COc1ccc(CCNc2ncnc3nc[nH]c23)cc1OC", "B-score": -0.961}, {"smiles": "COc1ccc(NS(=O)(=O)c2ccc(NC(C)=O)cc2)cc1OC", "B-score": 0.127}, {"smiles": "O=C(NCCC1=CCCCC1)C1CCN(Cc2cnn(-c3ccccc3)c2-n2cccc2)CC1", "B-score": "3.61 (active)"}, {"smiles": "CCOC(=O)C1CCCN(C(=O)c2cncc(Br)c2)C1", "note": "(stereo not given)", "B-score": -0.115}, {"smiles": "O=C(Nc1ccccc1N1CCN(C(=O)c2ccccc2)CC1)c1ccc2c(c1)OCO2", "B-score": "2.96 (active)"}, {"smiles": "CC1Cc2ccccc2N1C(=O)CSc1nc2ccccc2o1", "note": "(stereo not given)", "B-score": 0.106}, {"smiles": "Cc1cc(=O)cc(C)[nH]1", "B-score": -0.0108}, {"smiles": "N#Cc1c(NC(=O)CCCN2C(=O)c3ccccc3C2=O)oc(-c2ccccc2)c1-c1ccccc1", "B-score": -0.449}, {"smiles": "O=C(CSc1nc2ccccc2o1)N1CCN(c2ccc(Cl)cc2)CC1", "B-score": "20.1 (active)"}, {"smiles": "O=C(Nc1cccc(C(=O)N2CCCC2)c1)c1ccccc1", "B-score": 0.113}, {"smiles": "Cc1cccn2c(=O)c3cc(C#N)c(=NC(=O)c4cccnc4)n(CC4CCCO4)c3nc12", "note": "(stereo not given)", "B-score": "37.8 (active)"}, {"smiles": "O=C(Nc1cccc(-c2nnc(-c3ccccc3)o2)c1)C1CCCO1", "note": "(stereo not given)", "B-score": "8.44 (active)"}, {"smiles": "COc1cccc(OCCOc2cccc(/C=N/n3cnnc3)c2)c1", "B-score": 0.112}]}]}
